Assay outcomes as filed in PubChem BioAssay.
The list is not random: actives were taken first. Their share in the collection is about 3.4%.
IMPase cell inh: qHTS Assay for Identifying the Cell-Membrane Permeable IMPase Inhibitors | Inositol monophosphatase 1 (Rattus norvegicus), P97697 | CHO-M1 cells, IP1 accumulation, HTRF TR-FRET ratio | inhibition (IP1 accumulation), % at 46.1 µM | 120,000 tested, under 10 active | AID 901, 2007; active = well fitted curve in the direction sought with a large enough effect in the signal ratio, not every such curve was filed as active; inconclusive = small, poorly fitted or top-dose-only effect, or a change in a side signal; inactive = no such curve, though single readings can be large or run the other way; the % refers to the signal ratio;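 note: cells stimulated with carbachol in lithium chloride buffer; plate controls were DMSO basal wells for no effect and reference inhibitor wells for full effect; higher means more IMPase inhibition seen as more IP1 and lower FRET ratio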
Target sequence (P97697 whole entry, looked up): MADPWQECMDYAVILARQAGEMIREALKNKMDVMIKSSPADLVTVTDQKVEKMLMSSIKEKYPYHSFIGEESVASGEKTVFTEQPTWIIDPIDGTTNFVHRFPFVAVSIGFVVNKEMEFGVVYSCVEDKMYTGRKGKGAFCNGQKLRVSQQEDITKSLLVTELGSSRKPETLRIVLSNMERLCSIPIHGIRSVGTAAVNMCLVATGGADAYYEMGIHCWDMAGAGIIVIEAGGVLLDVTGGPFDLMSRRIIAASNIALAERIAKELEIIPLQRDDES
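The IP-One HTRF competitive assay in carbachol-stimulated CHO-M1 cells quantifies cellular IP1. Compounds spanned up to 46 uM final, and activity is expressed as AC50 from concentration-response fits of the ratio and donor data.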
IMPase Li cell: qHTS Assay for Identifying the Cell-Membrane Permeable IMPase Inhibitors: Potentiation with Lithium | CHO-M1 cells, IP1 TR-FRET (IP-One), carbachol + lithium | Potency, µM (series often up to 59.4 µM), for the others: at the top dose activity, negative = IMPase inhibition, actives largely listed as inhibitors | 210,000 tested, 0.35% active;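 note: IP1 builds up when IMPase is blocked and the TR-FRET signal falls; potency is the fitted concentration of half-maximal effect; plate controls were basal vehicle for no effect and high inhibitor control for full effect; nearly all actives have a fitted effect of over 50% in size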
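Readout is a homogeneous TR-FRET IP1 immunoassay (Ex 320, Em 665 and 620), where raised cytosolic IP1 lowers signal. Cells were CHO-M1 treated 30 min at 37C with test compounds plus a little lithium; AC50 values came from Hill-equation fitting.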
HTT ATP protect: qHTS Multiplex Assay to Identify Dual Action Probes in a Cell Model of Huntington: Cytoprotection (ATP). PC12 HTT-Q103 induced, cytoprotection, ATP luminescence, 40 h. 230,000 tested, 0.14% active. Potency, µM (doses to about 56.4 µM), for inactives: cytoprotection (ATP increase), usual class: activators; note: potency is the fitted concentration of half-maximal effect; % of control where 0% means no effect; nearly all actives have a fitted effect of over 45% in size
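ATP quantification (ATPlite) reports survival of PC12 cells in which tebufenozide, 100 nM final, switches on Htt exon 1 with 103 glutamines linked to GFP; compounds are titrated.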
PNC assembly inh: High Content Assay for Compounds that inhibit the Assembly of the Perinucleolar Compartment; activity change (PNC), negative = inhibition, % at 10 µM; PC3M PTB-GFP, PNC prevalence imaging, 16 h; hits give low values; 140,000 tested, 3.1% active;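 active = readout at or below -70, meaning at least 70% loss of cells showing the perinucleolar compartment, a nuclear body marking cancer cells; inconclusive = readout between -30 and a set limit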;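 note: plate controls were DMSO wells for no effect and camptothecin positive control wells for full effect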
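Read-out is percentage of cells bearing a perinucleolar compartment, from automated 20x imaging of fixed, Hoechst-stained PC3M PTB-GFP cells. Cells were seeded 4 h, then exposed 16 h to compound (23 nl of library stock) in duplicate plates.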
NPSR antag: qHTS Assay for Antagonists of the Neuropeptide S Receptor: cAMP Signal Transduction. Q6W5P4. 220,000 tested, 1% active. Potency, µM (doses to about 38.3 µM), for the others: top-dose activity change, negative = inhibition, usual class: inhibitors. CHO-NPSR cells, cAMP TR-FRET, antagonist mode; note: potency is the fitted concentration of half-maximal effect; % is set by controls: 0 for no effect and ±100 for the full control effect; nearly all actives have a fitted effect of over 50% in size
Target sequence (Q6W5P4 whole entry, looked up): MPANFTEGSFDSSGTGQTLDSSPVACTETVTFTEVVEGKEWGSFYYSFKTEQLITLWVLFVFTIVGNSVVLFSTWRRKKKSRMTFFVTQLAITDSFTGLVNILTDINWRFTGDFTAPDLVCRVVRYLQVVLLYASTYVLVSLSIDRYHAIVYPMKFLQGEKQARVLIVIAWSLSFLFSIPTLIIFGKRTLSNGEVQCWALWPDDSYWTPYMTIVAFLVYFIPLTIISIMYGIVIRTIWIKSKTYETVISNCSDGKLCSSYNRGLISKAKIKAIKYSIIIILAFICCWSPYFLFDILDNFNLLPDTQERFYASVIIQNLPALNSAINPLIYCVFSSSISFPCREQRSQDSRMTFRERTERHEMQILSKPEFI
HTT aggregate: qHTS Multiplex Assay to Identify Dual Action Probes in a Cell Model of Huntington: Aggregate Formation (GFP); PC12 HttQ103-GFP aggregates, Acumen cytometry, 40 h; Potency, µM (series often up to 46.1 µM), for the others: at the highest dose activity change, negative = inhibition, hits mostly inhibitors; 220,000 tested, 1.1% active; AID 1688, 2009; note: potency is the fitted concentration of half-maximal effect; % is set by controls: 0 for no effect and ±100 for the full control effect; nearly all actives have a fitted effect of over 60% in size
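PC12 cells with ecdysone-inducible HTT exon1 Q103-GFP, induced by 100 nM tebufenozide, given compounds in a concentration series. GFP aggregates (1–25 um, 6 SD above background) counted in lysates by laser-scanning cytometry, 488 nm excitation.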
Starred values were filed as active, the others as inactive; u = inconclusive; x = not tested or not shown; [ ] = remark or other dose. Unless noted, calls come from the whole dose curve; as a rule, active = well fitted curve in the direction sought with a large enough effect; inconclusive = small, poorly fitted or top-dose-only effect, or another doubt; inactive = no such curve, though single readings can be large; an effect the other way counts as inactive or inconclusive.

SMILES | IMPase cell inh | IMPase Li cell | HTT ATP protect | PNC assembly inh | NPSR antag | HTT aggregate
Cc1cccc2sc(NC(=O)CN3C(=O)c4ccccc4C3=O)nc12 | -9 | 6% | 4%[10 µM] | u | 8% | u
COc1cc(C(CCN2CCN(c3ccccc3)CC2)c2c(OC)cc(OC)c3c(C)cc(=O)oc23)cc(OC)c1OC (stereo not drawn) | x | x | -31%[10 µM] | x | 6.3µM* | -18%[9.22 µM]
C=CCn1c(NCc2cc(C)ccc2O)nc2ccccc21 | 9 | 0%[38.3 µM] | -8% | u | -8%[46.1 µM] | -21%
O=C(c1ccco1)N(Cc1ccco1)c1ccc(O)cc1 | 2 | 3%[38.3 µM] | 5%[0.074 µM] | -96* | -4%[7.67 µM] | -17%
O=C(CCc1nnc(CCc2c[nH]c3ccccc23)o1)NC1CCC1 | x | x | -3%[10 µM] | x | 38% | 8%[9.22 µM]
Cc1ccc(OC/C(O)=C(\C#N)c2nc3ccccc3s2)cc1 | x | 1% | -63%[10 µM] | u | -2% | 10%
Cn1c(N)c(N2CCCCC2)c(=O)n(CC(=O)Nc2ccc(Cl)c(Cl)c2)c1=O | -1 | 9%[38.3 µM] | -13% | -16 | -14%[46.1 µM] | -8%
COc1ccc(NC(=O)Cn2nnc(-c3ccccc3NC(=O)c3cccs3)n2)cc1 | 2 | -10%[38.3 µM] | -34% | u | -10%[46.1 µM] | -17%
Cc1sc2nc(CN3CCOCC3)[nH]c(=O)c2c1-c1ccccc1 | x | -13% | x | -110* | -7% | 11%
NC(N)=N[C@@H](CCC(=O)O)C(=O)O | x | -7% | x | x | 7%[46.1 µM] | x
CN(c1cccc(Cl)c1)S(=O)(=O)c1cccc(C(=O)Nc2nc3ccccc3[nH]2)c1 | 8 | 10% | 7%[1.9 µM] | u | u | 20µM*
Cc1ccc2cc(CN(CC3CCCO3)S(=O)(=O)c3ccccc3)c3nnnn3c2c1 (stereo not drawn) | 3 | 14% | 7%[10 µM] | -100* | u | 3%
CC1=Nn2c(nc(-c3ccccc3)c2-c2ccccc2)N(CC(N)=O)C(=O)C1 | -3 | -8%[38.3 µM] | -7% | u | -6%[46.1 µM] | -22%
COc1cccc(CC(=O)n2nc(N)c3cc4ccc(OC)cc4nc32)c1 | 3 | 9%[38.3 µM] | u | -6 | -8%[46.1 µM] | -10%
COc1cccc(/C=N/Nc2ncnc3scc(-c4ccccc4)c23)c1O | x | 6% | x | -101* | -31% | 8.9µM*
CN(C)c1ccc(C(=O)Nc2cc(C(F)(F)F)ccc2-n2cncn2)cc1 | -4 | -5%[38.3 µM] | -4% | -92* | -23%[46.1 µM] | 5%
CCCOc1ccc(NC(=O)C2CC(=O)N(C)C(=Nc3cccc(OC)c3)S2)cc1 (stereo not drawn) | x | 4% | 6%[10 µM] | x | -20% | 6%[9.22 µM]
Cc1cc(NS(=O)(=O)c2ccccc2)c(C)c(Cl)c1O | -3 | 13%[38.3 µM] | -16% | u | -16%[46.1 µM] | -5%
CSc1ccc(CN2CCC(C(=O)NCc3ccc(C)cc3)CC2)cc1 | x | 13% | 29%[10 µM] | x | 3% | 0%[9.22 µM]
CCOC(=O)N1CCC(NC(=O)C2CCCN(Cc3nc(-c4cccc(Cl)c4)oc3C)C2)CC1 (stereo not drawn) | 17 | 16%[38.3 µM] | -20% | -10 | -8%[46.1 µM] | 7.9µM*
Cc1cc(C(=O)COc2cccc(-n3cnnn3)c2)c(C)n1-c1ccccc1 | -3 | 22%[38.3 µM] | -98% | u | -14%[46.1 µM] | 11µM*
CC1CCCN(CCCOc2ccccc2-c2ccccc2)C1 (stereo not drawn) | x | 16% | -18% | x | -13% | -7%
COc1cccc(-c2cncnc2NCCN2CCOCC2)c1 | x | -1% | -37% | x | x | x
CCC(C)Cn1c(COc2ccc(OC)cc2)nc2ccccc21 (stereo not drawn) | 7 | x | x | x | x | x
Cc1c(NC2=NC(C)(C)Cc3ccccc32)c(=O)n(-c2ccccc2)n1C | -2 | 14% | 31%[1.9 µM] | -88* | -9%[46.1 µM] | -2%
SMILES | IMPase cell inh | IMPase Li cell | HTT ATP protect | PNC assembly inh | NPSR antag | HTT aggregate
O=C(N/N=C/c1ccccc1)c1c(O)c2ccccc2[nH]c1=O | 2 | 3% | 12%[10 µM] | u | u | 22µM*
CCCCOn1c(C)c(C(C)=O)c2c3no[n+]([O-])c3ccc21 | x | 16% | -13% | x | -40% | -18%
O=C(CSc1nc2ccccc2s1)Nc1nccs1 | 6 | -5%[38.3 µM] | 3% | 41 | -11%[46.1 µM] | 20µM*
COc1ccc(N(C(=O)CCl)C(C(=O)NC2CCCCC2)c2cccnc2)cc1 (stereo not drawn) | x | 3% | -72%[10 µM] | -8 | -29% | 22µM*
C/C(=N/NC(=O)c1ccncc1)c1cc2ccc(O)cc2oc1=O | x | 8% | 22%[10 µM] | 6 | 7% | 13µM*
CCOC(=O)c1csc(NC(=O)CSc2nnnn2-c2ccc3c(c2)OCCO3)n1 | u | 5% | -10%[10 µM] | -88* | 9%[46.1 µM] | 8%
Cn1c(=O)c2c(nc(CN3CCN(c4ccccc4F)CC3)n2CCCc2ccccc2)n(C)c1=O | x | x | -24%[0.074 µM] | x | x | x
CC(=O)c1ccc(OC2C(O)COC2/C=C/c2ccc(Cl)cc2)cc1 (stereo not drawn) | x | x | 9%[10 µM] | x | x | x
O=C(OCC(=O)N1CCc2ccccc21)c1c2c(nc3ccccc13)CCCC2 | 7 | x | -1%[10 µM] | -110* | u | -16%
O=C(Nc1ccccc1N1CCN(C(=O)c2ccc(Cl)cc2)CC1)c1ccc2c(c1)OCO2 | 0 | 32%[38.3 µM] | -5% | -102* | u | -4%
O=C(Nc1ccc(N2CCN(C(=O)c3ccccc3)CC2)c(Cl)c1)c1ccc(Br)o1 | 4 | 23%[38.3 µM] | -69% | u | u | 11µM*
O=C1C(Cl)=C(Nc2ccccc2)C(=O)c2ccccc21 | x | 36% | -39%[10 µM] | -25 | u | 13µM*
CC(C)[C@H](NC(=O)c1ccccc1)C(=O)OCC(=O)NCCC1=CCCCC1 | x | -4% | x | 1 | -10% | 2%
CN(C)S(=O)(=O)c1ccc2nnn(O)c2c1 | x | -5% | 15% | x | 16% | 18%
O=C(Cn1nc2ccccc2n1)N/N=C/c1cc(Cl)cc([N+](=O)[O-])c1O | x | 4% | 22%[10 µM] | x | -16% | u
COc1ccc(-c2cc(C(=O)NCCc3ccc(OC)c(OC)c3)c3ccccc3n2)cc1 | -12 | x | x | x | x | x
CCCCOc1ccc(-c2c(C#N)c(N)[nH]c(=S)c2C#N)cc1 | x | x | 9%[10 µM] | x | -22% | -5%[9.22 µM]
O=C(/C=C/c1ccccc1[N+](=O)[O-])NCCc1ccc(F)cc1 | x | 1% | x | x | -15% | -2%
COc1cccc(N2CCN(C(=S)NCCc3ccccc3)CC2)c1 | 18 | 34%[38.3 µM] | -1%[10 µM] | -92* | 7%[46.1 µM] | -24%
